This note sets out measurements from PubChem BioAssay AID1159580 (chemical genetic matrix, 2015).

The nature of the assay: chemical genetic growth profiling, strain panel (AID 1159580).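 Further: tested at 20 µM; growth read once vehicle control cultures reached saturation at 30 °C; 1 = growth at the plate median or of vehicle wells; lower values mean less growth of the strain.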 Conditions: growth OD.
[1] abbreviates: S. cerevisiae deletion strains, locus YAL013W, strain DEP1, hits give low values.
Where [2] appears, read: S. cerevisiae deletion strains, locus YDR150W, strain NUM1, hits give low values.
The mark [3] stands for this setting: S. cerevisiae deletion strains, locus YMR307W, strain GAS1, hits give low values.
The mark [4] stands for this setting: S. cerevisiae deletion strains, locus YNL322C, strain KRE1, hits give low values.
[5] abbreviates: S. cerevisiae deletion strains, locus YPL055C, strain LGE1, hits give low values.
[6] abbreviates: S. cerevisiae deletion strains, locus YBR229C, strain ROT2, hits give low values.
Where [7] appears, read: S. cerevisiae deletion strains, locus YDL101C, strain DUN1, hits give low values.
[8] abbreviates: S. cerevisiae deletion strains, locus YEL061C, strain CIN8, hits give low values.
The mark [9] stands for this setting: S. cerevisiae deletion strains, locus YGR078C, strain PAC10, hits give low values.
Setting [10] is: S. cerevisiae deletion strains, locus YHR030C, strain SLT2, hits give low values.
Setting [11] is: S. cerevisiae deletion strains, locus YHR087W, strain rtc3, hits give low values.
[12] abbreviates: S. cerevisiae deletion strains, locus YJL187C, strain SWE1, hits give low values.
The mark [13] stands for this setting: S. cerevisiae deletion strains, locus YJR043C, strain POL32, hits give low values.
[14] abbreviates: S. cerevisiae deletion strains, locus YJR075W, strain HOC1, hits give low values.
[15] abbreviates: S. cerevisiae deletion strains, locus YKL190W, strain CNB1, hits give low values.
Setting [16] is: S. cerevisiae deletion strains, locus YLR039C, strain RIC1, hits give low values.
Setting [17] is: S. cerevisiae deletion strains, locus YLR058C, strain SHM2 (second series), hits give low values.
The mark [18] stands for this setting: S. cerevisiae deletion strains, locus YLR085C, strain ARP6, hits give low values.
[19] abbreviates: S. cerevisiae deletion strains, locus YLR262C, strain YPT6, hits give low values.
Setting [20] is: S. cerevisiae deletion strains, locus YML094W, strain GIM5, hits give low values.
Setting [21] is: S. cerevisiae deletion strains, locus YMR219W, strain ESC1, hits give low values.
Where [22] appears, read: S. cerevisiae deletion strains, locus YMR263W, strain SAP30, hits give low values.
Where [23] appears, read: S. cerevisiae deletion strains, locus YNL128W, strain TEP1, hits give low values.
Where [24] appears, read: S. cerevisiae deletion strains, locus YNL153C, strain GIM3, hits give low values.
The mark [25] stands for this setting: S. cerevisiae deletion strains, locus YNL298W, strain CLA4 (second series), hits give low values.
Setting [26] is: S. cerevisiae deletion strains, locus YNR030W, strain Alg12, hits give low values.
The mark [27] stands for this setting: S. cerevisiae deletion strains, locus YPL241C, strain CIN2, hits give low values.
[28] abbreviates: S. cerevisiae deletion strains, locus YPR135W, strain CTF4, hits give low values.
Setting [29] is: S. cerevisiae strains, strain wild type, hits give low values.

SMILES strings stand for the structures. The whole screen tested about 5,500 compounds, of which about 2,000 (36%) were called active. Roughly 18% stayed inconclusive and do not appear here. This is one part of the list. Unmarked numbers belong to inactive results. No stated cut-off is given here; in the data, active means normalized growth mostly below about 0.91 (no sharp cut-off); inconclusive means no clear call, values can overlap the other calls; inactive means mostly above about 0.92.

As to `Cc1nc2c([nH]1)c(=O)n(C)c(=O)n2Cc1ccco1`, the normalized growth by setting is: under setting [1], 1.04; (S. cerevisiae deletion strains, locus YAL040C, strain CLN3, hits give low values) 1; (S. cerevisiae deletion strains, locus YCL061C, strain MRC1 (second series), hits give low values) 1.01; under setting [2], 1; (S. cerevisiae deletion strains, locus YDR363W, strain ESC2, hits give low values) 1.03; (S. cerevisiae deletion strains, locus YER002W, strain NOP16, hits give low values) 0.998. Moreover, the normalized growth was 1.02 under setting [3]; 1.01 (S. cerevisiae deletion strains, locus YNL175C, strain NOP13, hits give low values); 1.01 (S. cerevisiae deletion strains, locus YNL197C, strain WHI3, hits give low values); 0.995 (S. cerevisiae deletion strains, locus YNL224C, strain SQS1, hits give low values); 1.02 under setting [4]; 1.05 (S. cerevisiae deletion strains, locus YOR083W, strain WHI5 (second series), hits give low values). Moreover, the normalized growth under setting [5] was 1.01.
Take `O=C1c2cccc3cc([N+](=O)[O-])cc(c23)C(=O)N1CCO`: the normalized growth under setting [1] is 0.992; the normalized growth under setting [6] was 1.02; the normalized growth under setting [7] is 0.974; the normalized growth under setting [2] is 0.995; the normalized growth under setting [8] is 1.01; the normalized growth under setting [9] is 0.988. Besides, the normalized growth runs as follows: under setting [10], 1.04; under setting [11], 1.02; under setting [12], 0.984; under setting [13], 0.995; under setting [14], 1.02; under setting [15], 1.02. Also, the normalized growth under setting [16] was 1.03; the normalized growth under setting [17] is 1.01; the normalized growth under setting [18] is 0.908; the normalized growth under setting [19] is 1.05; the normalized growth under setting [20] was 0.976; the normalized growth under setting [21] was 1.01. The normalized growth is, setting by setting: under setting [22], 0.984; under setting [23], 1; under setting [24], 1.02; under setting [25], 0.975; under setting [4], 1.01; under setting [26], 0.985. The normalized growth was 0.991 under setting [5], 1.01 under setting [27], 0.89 under setting [28] and 1.01 under setting [29].
With `O=C1c2cccc3c([N+](=O)[O-])ccc(c23)C(=O)N1Cc1ccco1`, the normalized growth reads like this: under setting [1], 0.81 (active); under setting [6], 0.94; (S. cerevisiae deletion strains, locus YCL061C, strain MRC1, hits give low values) 0.896 (active); under setting [7], 0.873 (active); under setting [2], 0.763 (active); under setting [8], 0.909 (active). For the same compound, the normalized growth under setting [9] was 0.879 (active); the normalized growth under setting [10] is 0.321 (active); the normalized growth under setting [11] was 0.974; the normalized growth under setting [12] is 0.995; the normalized growth under setting [13] is 0.791 (active); the normalized growth under setting [14] is 0.97. Moreover, the normalized growth is, setting by setting: under setting [15], 0.934; under setting [16], 0.852; under setting [17], 0.972; under setting [18], 0.341 (active); under setting [19], 0.815; under setting [20], 0.797 (active). Also, the normalized growth is, setting by setting: under setting [21], 0.98; under setting [22], 0.796 (active); under setting [3], 0.739; under setting [23], 0.958; under setting [24], 0.899 (active); under setting [25], 0.753 (active). The normalized growth by setting is: under setting [4], 0.997; under setting [26], 0.559 (active); under setting [5], 0.628 (active); under setting [27], 0.634 (active); under setting [28], 0.382 (active); under setting [29], 0.935.
